As usually defined, the inhibition is the drop in the measured response relative to a control, in per cent.

Values without a mark were called inactive. Calls of active or inactive are those of the source. Rule as the data show it, unless noted: active = inhibition above about 30%; inactive = the rest.

Chain of Nuclear receptor subfamily 5 group A member 2 (Homo sapiens) (O00482 whole entry, looked up): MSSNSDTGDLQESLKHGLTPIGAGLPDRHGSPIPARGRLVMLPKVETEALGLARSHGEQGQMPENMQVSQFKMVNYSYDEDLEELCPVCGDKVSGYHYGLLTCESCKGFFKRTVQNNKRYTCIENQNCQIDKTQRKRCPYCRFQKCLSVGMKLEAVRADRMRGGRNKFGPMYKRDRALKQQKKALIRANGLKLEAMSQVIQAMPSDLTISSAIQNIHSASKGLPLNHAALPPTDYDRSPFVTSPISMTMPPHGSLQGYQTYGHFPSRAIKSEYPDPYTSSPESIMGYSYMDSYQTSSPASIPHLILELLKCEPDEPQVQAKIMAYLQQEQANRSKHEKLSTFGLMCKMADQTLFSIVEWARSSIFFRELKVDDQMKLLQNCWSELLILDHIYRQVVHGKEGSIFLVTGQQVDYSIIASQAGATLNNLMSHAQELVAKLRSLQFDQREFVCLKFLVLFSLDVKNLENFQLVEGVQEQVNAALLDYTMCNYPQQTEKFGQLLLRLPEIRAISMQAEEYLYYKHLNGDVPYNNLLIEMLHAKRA

In the first test the test system is transactivating tegument protein VP16 (Human herpesvirus 1), Gal4-VP16 luciferase reporter. Briefly: repression of VP16-driven luciferase reporter – cell-based, luminescence, high throughput, counter-screen for SRC3 inhibitor project (AID 588794). The conditions noted are these: mammalian cells, at 3.6 µM, active compounds read high.
`O=C(Nc1ccccc1)NN(C(=O)CCl)c1ccccc1`: the inhibition was 13.4%.

In the case of `CCc1ccc(-c2nc(CS(=O)CC(=O)NCc3ccco3)c(C)o2)cc1` (centres undefined), the inhibition was -12.6%.

Take `Cc1nnc(SC(=O)N2c3ccccc3Sc3ccccc32)s1`: the inhibition is 28.2%.

Regarding `COc1ccc2nc(C)cc(Sc3nc4ccccc4s3)c2c1`, the inhibition was 18.1%.

`CC1CCN(c2ccc(-c3cccs3)nn2)CC1`: the inhibition is 9.04%.

For the compound `Nc1ccc(-c2nc3ccc(C(=O)O)cc3s2)cc1`, the inhibition is -26.4%.

With `O=C(/C=C/c1ccccc1)CC(O)(c1ccccc1)C(F)(F)C(F)F` (centres undefined), the inhibition was 4.32%.

For the compound `COc1ccc(/C=C/C(=O)c2ccc3c4c(cccc24)CC3)cc1OC`, the inhibition is 25.6%.

`O=c1cc(CCl)nc(Cc2c(Cl)cccc2Cl)[nH]1`: the inhibition is -8.27%.

Consider `Cc1ccc(-n2c(-c3ccc(Cl)cc3)c[n+]3c2CCC3)cc1`, for which the inhibition was 21.9%.

Regarding `O=C(NC(CSCc1ccccc1)C(=O)N/N=C/c1ccc(O)cc1O)c1ccc([N+](=O)[O-])cc1` (centres undefined), the inhibition is 34.8% (active).

As to `COc1cc(/C=C/C(=O)c2ccc3c(c2)OCCO3)cc(Br)c1OCC(=O)N(C)C`, the inhibition is 62.6% (active).

In the case of `O=C(O)CCCCCN1C(=O)CSC1=S`, the inhibition was 2.06%.

For the compound `COc1ccc(OCC(=O)N/N=C/c2ccc(O[C@@H]3O[C@H](CO)[C@@H](O)[C@H](O)[C@H]3O)cc2)cc1`, the inhibition is 60.1% (active).

In the case of `Cc1cccc(Nc2nc(N)nc(CCl)n2)c1C`, the inhibition is 31.1% (active).

On to `Cc1cc(Sc2nnc(N)s2)c2ccccc2n1`, for which the inhibition was 22.2%.

Regarding `CC(C)(C)C(=O)Nc1ccc(-c2cc3cc(Cl)ccc3o2)cc1`, the inhibition was -26.2%.

For `COc1cccc(F)c1C(C[N+](=O)[O-])c1c(N)n(C)c(=O)n(C)c1=O` (centres undefined), the inhibition was 24.4%.

On to `CCOc1ccc(C(=O)C(CCC(CN(C)C)C(=O)c2ccc(OCC)cc2)CN(C)C)cc1` (centres undefined), for which the inhibition was 34.5% (active).

As for `CCN(CC)S(=O)(=O)c1ccc(N/N=C/c2cc(OC)ccc2O)nc1`, the inhibition was 31% (active).

`CCN(c1cccc(C)c1)c1ncnc2nc[nH]c12`: the inhibition is 21.8%.

For `Cc1ccc(/C=C2\SC(=S)N(CCCC(=O)Nc3ccc(O)cc3)C2=O)cc1`, the inhibition is 10.3%.

For the compound `CC(C)CCOc1cccc(OCC(=O)Nc2ccncc2)c1`, the inhibition was 35.9% (active).

Consider `Cc1ccc2nc(NC(=O)CSCC(=O)OCC(=O)c3ccc(Br)cc3)sc2c1`, for which the inhibition was 40.5% (active).

Take `O=S(=O)(/C(=C/c1ccc(C(F)(F)F)cc1)c1nc2ccccc2[nH]1)c1ccccc1`: the inhibition is 58.3% (active).

For the compound `CCOc1cc(/C=C2\COc3ccccc3C2=O)ccc1OCC(=O)N(C)C`, the inhibition is 28.5%.

For `O=C(O)c1ccc(N/N=C/c2ccc3c(c2)OCO3)cc1`, the inhibition was -12.1%.

Regarding `Cc1ccc(-n2nc3c(=O)n(C(C)C(=O)NCCC4=CCCCC4)nc(C)c3c2C)cc1` (centres undefined), the inhibition was 47.1% (active).

`Cc1noc(C)c1COC(=O)c1cccc(S(=O)(=O)N2CCCCCC2)c1`: the inhibition was 20.2%.

Turning to `CC[n+]1cc(C)ccc1/C=C/c1ccc(N(C)C)cc1`, the inhibition is 58.8% (active).

On to `Cc1ccc(NC(=O)c2ccccc2NS(=O)(=O)c2ccc(F)cc2)cc1S(=O)(=O)N1CCCCC1`, for which the inhibition was 24%.

For `CCC(=O)c1ccc(O)c(CC=C(C)C)c1`, the inhibition is 23.9%.

For `CCOc1ccc(C(=O)O/N=C(\N)c2ccccn2)cc1`, the inhibition was -11.6%.

Regarding `COc1ccc(-c2csc3ncnc(NCCN4CCOCC4)c23)cc1`, the inhibition was 37.6% (active).

Turning to `COc1ccc(C(=O)Nc2ccc(C)cn2)c(OC)c1`, the inhibition is -4.91%.

As to `CCCCCCC[N+](CC)(CC)CCCCc1ccc(Cl)cc1`, the inhibition is 28.2%.

As for `COc1ccc(Cc2nnc(N/N=C/c3ccc(O)cc3)[nH]c2=O)cc1OC`, the inhibition is 81% (active).

With `CC[C@@]1(O)C(=O)OCc2c1cc1n(c2=O)Cc2cc3c(CN(C)C)c(O)ccc3nc2-1`, the inhibition is 53.2% (active).

`Cc1nc([N+](=O)[O-])c(Sc2nc3ccccc3n2C)n1Cc1ccccc1`: the inhibition is 13.4%.

As to `CC(=O)Nc1ccc(Oc2sc(C(=O)c3ccccc3)c(N)c2C#N)cc1`, the inhibition is -3.87%.

System in another test: not listed separately
Briefly: StAR promoter reporter inhibitors, counter-screen for LRH-1 inverse agonist project, cell-based, luminescence, high throughput (AID 651611; in the data active = inhibition above about 28%). Conditions: StAR promoter luciferase reporter counterscreen, at 3.6 µM, active compounds read high. (Counterscreens check selectivity or assay interference.)
Regarding `CC(C)CCOc1cccc(OCC(=O)Nc2ccncc2)c1`, the inhibition was 21.4%.

As to `CC[n+]1cc(C)ccc1/C=C/c1ccc(N(C)C)cc1`, the inhibition was 57% (active).

Take `CC(=O)Nc1ccc(Oc2sc(C(=O)c3ccccc3)c(N)c2C#N)cc1`: the inhibition is 35.8% (active).

The next test addresses Nuclear receptor subfamily 5 group A member 2 (Homo sapiens) (UniProt O00482). Kind of test: NR5A2 activity suppression in reporter cells – cell-based, luminescence, confirmation (AID 651613; in the data active = inhibition above about 42%;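 also: HEK293T cells co-transfected with LRH-1 and StAR promoter luciferase reporter; 0% = vehicle wells and 100% = parental cells lacking receptor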). The conditions noted are these: cell-based LRH-1 luciferase reporter, inverse agonism; at 3.6 µM; active compounds read high.
For `COc1ccc(OCC(=O)N/N=C/c2ccc(O[C@@H]3O[C@H](CO)[C@@H](O)[C@H](O)[C@H]3O)cc2)cc1`, the inhibition is 64.5% (active).

Regarding `CC(C)CCOc1cccc(OCC(=O)Nc2ccncc2)c1`, the inhibition was 61% (active).

On to `CC[n+]1cc(C)ccc1/C=C/c1ccc(N(C)C)cc1`, for which the inhibition was 91.7% (active).

Consider `CCCCCCC[N+](CC)(CC)CCCCc1ccc(Cl)cc1`, for which the inhibition was 79% (active).

For the compound `CC[C@@]1(O)C(=O)OCc2c1cc1n(c2=O)Cc2cc3c(CN(C)C)c(O)ccc3nc2-1`, the inhibition was 99.7% (active).

Consider `CC(=O)Nc1ccc(Oc2sc(C(=O)c3ccccc3)c(N)c2C#N)cc1`, for which the inhibition is 70.9% (active).
